Measured values reported in PubChem BioAssay.
The source made the active and inactive calls.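 How the source made its calls, unless noted: active means compound that reduces growth-factor-driven endothelial tube area in a mixed cell culture, no cutoff stated; inactive means the rest.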

How the values were obtained:
[1] = Wnt pathway potentiators raising nuclear beta-catenin – imaging, WNT3A-conditioned medium, mouse C2C12, NPC library, primary screen (AID 1117326; in the data active means nuclear beta-catenin stimulation mostly above about 4.2%, no sharp cut-off; inactive means mostly below about 10%); conditions: stronger effect = higher value
[2] = stimulators of insulin release from INS-1E, primary screen, cell-based, 5 mM glucose, NPC library (AID 1117329;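 active means compound raises insulin release from rat beta cells at 5 mM glucose, no numeric limit stated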); conditions: rat INS-1E insulin secretion, at 10 µM, stronger effect = higher value
[3] = growth inhibition of GSK3B-pretreated HCT116 cells – cell-based, CellTiter-Glo, 0.2 to 20 µM (AID 1117336;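 active means compounds lowering colon cancer cell viability after pretreatment blocking the GSK3B kinase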); conditions: HCT116 viability after GSK3B inhibitor, at 20 µM, stronger effect = higher value
[4] = inhibition of endothelial tube formation, primary screen, imaging, VEGF stimulated, CD31 staining, tube area, NPC library (AID 1117340); conditions: VEGF-stimulated ADSC/ECFC co-culture, at 10 µM, stronger effect = higher value
[5] = GLP1 release stimulators, primary, NCI-H716, NPC library (AID 1117341;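 active means compound raises GLP1 secretion from the human gut endocrine cells, with no numeric limit stated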); conditions: NCI-H716 cells, at 10 µM, stronger effect = higher value
[6] = HCT116 colon cancer cell growth inhibition, primary screen, CellTiter-Glo luminescence, NPC library (AID 1117342;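 active means compounds that lower survival of HCT116 colon cancer cells in the luminescence readout, no numeric limit stated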); conditions: at 20 µM (top of the series)
[7] = reduced SW480 viability measured with CellTiter-Glo, NPC library, primary (AID 1117343;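 active means compounds that lower viability of the colon cancer cells in the luminescence readout, with no numeric limit stated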); conditions: CellTiter-Glo luminescence; at 20 µM (top of the series)
[8] = NPC library primary testing for decreased DLD-1 cell viability via CellTiter-Glo (AID 1117346;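 active means compounds that lower survival of DLD-1 colon cancer cells in the luminescence readout, no cutoff given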); conditions: DLD-1 viability, CellTiter-Glo luminescence; at 20 µM (top of the series)
[9] = liver-stage malaria parasite load reduction – cell-based, known kinase inhibitor set, luminescence, hepatoma host viability (AID 624392; call rule not given here;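 further: infected cells incubated roughly two days before readout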); conditions: Plasmodium liver stage in hepatoma cells, luciferase luminescence, concentration not given here; liver cell % of control: measured here: host liver cell viability; parasite % of control: stronger effect = lower value
[10] = altered dexamethasone sensitivity, NF-kB reporter, cell-based, luciferase, IL-1B stimulus (AID 624486; call rule not given here;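 on percent of negative control (+Dex): 100% = mean signal of vehicle control wells on the plate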); conditions: IL-1B + dexamethasone, luminescence; percent of negative control (+Dex): actives lie on both sides, concentration not given here; z-score: measured here: IL-1B alone, no Dex
[11] = molecular target: Cellular tumor antigen p53 (Homo sapiens) (UniProt P04637); test: GFP-p53 level modulators in HPV16+ cells – imaging, known kinase inhibitor set, EGFP/DsRed ratio (AID 1053116; call rule not given here;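 further: cells exposed to compounds for 24 h at 37 °C before reading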); conditions: GFP-p53 stability, stronger effect = higher value; EGFP object count: measured here: GFP-p53 positive objects count
Cellular tumor antigen p53 (Homo sapiens), sequence (P04637 whole entry, looked up): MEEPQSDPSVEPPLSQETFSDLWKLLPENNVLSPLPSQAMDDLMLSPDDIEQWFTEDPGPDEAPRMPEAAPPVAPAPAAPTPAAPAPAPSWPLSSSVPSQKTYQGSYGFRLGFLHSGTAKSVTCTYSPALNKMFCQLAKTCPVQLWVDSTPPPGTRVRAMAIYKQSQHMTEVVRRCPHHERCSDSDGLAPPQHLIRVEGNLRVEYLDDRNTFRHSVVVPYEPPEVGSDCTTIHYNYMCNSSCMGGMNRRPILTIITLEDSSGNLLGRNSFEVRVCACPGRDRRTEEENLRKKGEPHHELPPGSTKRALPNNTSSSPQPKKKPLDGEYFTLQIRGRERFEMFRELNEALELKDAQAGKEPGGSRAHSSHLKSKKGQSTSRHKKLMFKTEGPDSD

[12] = inducers of IRF3 signaling, differentiated THP-1 – cell-based, PMA-stimulated THP-1, luminescence (AID 1053176; call rule not given here); conditions: PMA-differentiated THP-1, IRF3 reporter luminescence; stronger effect = higher value
[13] = C. elegans survival during P. aeruginosa infection – whole organism (AID 651566; call rule not given here;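 further: tested at 14 µM; sign flipped so higher z means a lower ratio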); conditions: C. elegans killed by P. aeruginosa, survival ratio
[14] = pro-inflammatory signaling induction in mouse macrophages – cell-based, murine, luminescence (AID 652131; call rule not given here); conditions: murine macrophage pro-inflammatory reporter, stronger effect = higher value
[15] = MELAS cybrid and Rieske KO viability enhancers – cell-based, MELAS cybrids, Rieske KO mouse fibroblasts, CellTiter-Glo, primary screen (AID 1508586;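 active means mean z-score across replicates of 1.96 or higher in either the MELAS or the Rieske mutant cell line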;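 further: z relative to plate mean and SD of compound and empty wells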); conditions: low glucose

CCN(CC)C(=O)N[C@@H]1C=C2c3cccc4[nH]cc(c34)C[C@@H]2N(C)C1
inactive: nuclear beta-catenin stimulation ([1]; at 10 µM) 0.6% | insulin secretion stimulation [2] 2.6% | viability decrease [3] 8.2% | tube area decrease [4] -8.2% | GLP1 secretion stimulation [5] -1% | inhibition of viability [6] 12.2% | viability decrease (inhibition) [7] -11.8% | viability decrease (inhibition) [8] -5.3%
-0.6%: nuclear beta-catenin stimulation ([1]; stimulation, at 2 µM)

CC(C)(C)NC[C@H](O)c1ccc(O)cc1Cl
-0.2%: nuclear beta-catenin stimulation ([1]; stimulation, at 2 µM)
inactive: nuclear beta-catenin stimulation ([1]; at 10 µM) 0.3% | insulin secretion stimulation [2] 7.2% | viability decrease [3] 13.2% | tube area decrease [4] -4.4% | GLP1 secretion stimulation [5] 5.5% | inhibition of viability [6] 35.7% | viability decrease (inhibition) [7] 37.1% | viability decrease (inhibition) [8] 8.8%

Clc1ccccc1N1CCNCC1
active: tube area decrease [4] -12%
inactive: nuclear beta-catenin stimulation ([1]; at 10 µM) 0.1% | insulin secretion stimulation [2] 5.2% | viability decrease [3] 4.1% | GLP1 secretion stimulation [5] 3.6% | inhibition of viability [6] 48.4% | viability decrease (inhibition) [7] 19% | viability decrease (inhibition) [8] 2%
-2.2%: nuclear beta-catenin stimulation ([1]; stimulation, at 2 µM)

O=C(CBr)Nc1ccc(Cl)cc1C(=O)c1ccccc1F
inactive: nuclear beta-catenin stimulation ([1]; at 10 µM) -1.3% | insulin secretion stimulation [2] 18.8%
-1%: nuclear beta-catenin stimulation ([1]; stimulation, at 2 µM)
active: viability decrease [3] 84.8% | tube area decrease [4] 108% | GLP1 secretion stimulation [5] 21.4% | inhibition of viability [6] 57.5% | viability decrease (inhibition) [7] 95.3% | viability decrease (inhibition) [8] 64.7%

Cc1ccc([N+](=O)[O-])[c]2c1[O][Hg]2
active: nuclear beta-catenin stimulation ([1]; at 10 µM) 20.9% | insulin secretion stimulation [2] 87.1% | viability decrease [3] 99.5% | tube area decrease [4] 105% | GLP1 secretion stimulation [5] 64.6% | inhibition of viability [6] 100% | viability decrease (inhibition) [7] 134% | viability decrease (inhibition) [8] 103%
66.9%: nuclear beta-catenin stimulation ([1]; stimulation, at 2 µM)

CCCCNCC(O)c1ccc(O)cc1 (stereo not given)
3.1%: nuclear beta-catenin stimulation ([1]; stimulation, at 2 µM)
inactive: nuclear beta-catenin stimulation ([1]; at 10 µM) -0.1% | insulin secretion stimulation [2] 2.3% | viability decrease [3] 0.3% | tube area decrease [4] 16.9% | GLP1 secretion stimulation [5] -2.1% | inhibition of viability [6] 8% | viability decrease (inhibition) [7] -1.7% | viability decrease (inhibition) [8] -9.2%

C[N+](C)(C)CCOC(=O)C(O)(c1ccccc1)c1ccccc1
-0.5%: nuclear beta-catenin stimulation ([1]; stimulation, at 2 µM)
active: viability decrease [3] 98.1% | inhibition of viability [6] 96.5% | viability decrease (inhibition) [7] 98.8% | viability decrease (inhibition) [8] 102%
inactive: nuclear beta-catenin stimulation ([1]; at 10 µM) -1.8% | insulin secretion stimulation [2] 1.1% | tube area decrease [4] -29.2% | GLP1 secretion stimulation [5] -2.6%

O=c1ccc2cc(O[C@@H]3O[C@H](CO)[C@H](O)[C@H](O)[C@H]3O)c(O)cc2o1
-0.5%: nuclear beta-catenin stimulation ([1]; stimulation, at 2 µM)
inactive: nuclear beta-catenin stimulation ([1]; at 10 µM) -0.9% | insulin secretion stimulation [2] 5% | viability decrease [3] -6.5% | tube area decrease [4] -14.5% | GLP1 secretion stimulation [5] -2.1% | inhibition of viability [6] 8.5% | viability decrease (inhibition) [7] 13.9% | viability decrease (inhibition) [8] -0.6%

CC(=O)C1CCOC1=O (stereo not given)
1.2%: nuclear beta-catenin stimulation ([1]; stimulation, at 2 µM)
inactive: nuclear beta-catenin stimulation ([1]; at 10 µM) -0.1% | insulin secretion stimulation [2] 3.7% | viability decrease [3] 13.5% | tube area decrease [4] -5% | GLP1 secretion stimulation [5] 2.7% | inhibition of viability [6] 16.7% | viability decrease (inhibition) [7] 1.5% | viability decrease (inhibition) [8] 1.4%

CC(C(O)c1ccccc1)N(C)C/C=C/c1ccccc1 (stereo not given)
inactive: nuclear beta-catenin stimulation ([1]; at 10 µM) 3.5% | insulin secretion stimulation [2] 2.4% | viability decrease [3] -101% | GLP1 secretion stimulation [5] -3.2% | viability decrease (inhibition) [7] 29.4% | viability decrease (inhibition) [8] 7.9%
active: tube area decrease [4] 54.6% | inhibition of viability [6] 60.9%
3.1%: nuclear beta-catenin stimulation ([1]; stimulation, at 2 µM)

NCC(O)c1cccc(O)c1 (stereo not given)
inactive: nuclear beta-catenin stimulation ([1]; at 10 µM) -0.9% | insulin secretion stimulation [2] 0.5% | viability decrease [3] -15% | tube area decrease [4] -16.5% | GLP1 secretion stimulation [5] 2.9% | inhibition of viability [6] 4.5% | viability decrease (inhibition) [7] 4.3% | viability decrease (inhibition) [8] 5.4%
0.5%: nuclear beta-catenin stimulation ([1]; stimulation, at 2 µM)

Cn1cc(C2=C(c3cn(CCCNC(N)=N[N+](=O)[O-])c4ccccc34)C(=O)NC2=O)c2ccccc21
-0.575: z-score [10]
2.5: EGFP object count [11]
106%: liver cell % of control [9]
inactive: parasite % of control [9] 62.5% | percent of negative control (+Dex) [10] 102% | EGFP/DsRed ratio [11] 0.0481 | fraction signal [12] 0.0015

CNC(=O)Oc1cc(C)c(/C=C/c2cncc(C(=O)NC)c2)c(C)c1
0.0985: z-score ([15]; Rieske KO mouse fibroblast survival, CellTiter-Glo 72 h)
111%: liver cell % of control [9]
1: EGFP object count [11]
1.96: z-score [10]
inactive: parasite % of control [9] 110% | percent of negative control (+Dex) [10] 107% | z-score [13] -0.2 | z-score [14] -0.101 | EGFP/DsRed ratio [11] 0.0984 | fraction signal [12] -0.0105 | z-score ([15]; MELAS cybrid survival, CellTiter-Glo 48 h, stronger effect = higher value) -0.555

CCCCCCCCCCCCNCCNCCNCC(=O)O
1.1%: nuclear beta-catenin stimulation ([1]; stimulation, at 2 µM)
active: nuclear beta-catenin stimulation ([1]; at 10 µM) 92.8% | viability decrease [3] 98.8% | tube area decrease [4] 74.7% | inhibition of viability [6] 99.3% | viability decrease (inhibition) [7] 100% | viability decrease (inhibition) [8] 101%
inactive: insulin secretion stimulation [2] -0.3% | GLP1 secretion stimulation [5] 2.6%

Cc1c(Cl)c(=O)oc2cc(OP(=O)(OCCCl)OCCCl)ccc12
0%: nuclear beta-catenin stimulation ([1]; stimulation, at 2 µM)
inactive: nuclear beta-catenin stimulation ([1]; at 10 µM) 0.5% | insulin secretion stimulation [2] 4.8% | viability decrease [3] 12.2% | tube area decrease [4] 14.4% | GLP1 secretion stimulation [5] -2.3% | inhibition of viability [6] 35.4% | viability decrease (inhibition) [7] 29.5% | viability decrease (inhibition) [8] 0.8%
